Source: PubChem BioAssay (NCI)
About 83,000 compounds went through this panel and 20% of them were active in at least one assay; those are over-represented in the sample as a whole.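 Each cell line was grown in a 96-well plate and treated with one concentration of compound for 48 hours. Values below 10 were considered active.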 Active and inactive are the calls of the source.

Tests used:
Experiment in all cases: NCI-60 one-dose screen, 48 h (100 = growth as untreated, 0 = no growth, -100 = all killed)
Details in all cases: 10 µM unless noted
SR leukemia = system: SR leukemia
RPMI-8226 leukemia = system: RPMI-8226 leukemia
OVCAR-8 ovarian = system: OVCAR-8 ovarian
OVCAR-5 ovarian = system: OVCAR-5 ovarian
OVCAR-4 ovarian = system: OVCAR-4 ovarian
SK-OV-3 ovarian = system: SK-OV-3 ovarian
IGROV1 ovarian = system: IGROV1 ovarian
OVCAR-3 ovarian = system: OVCAR-3 ovarian
HS 578T breast = system: HS 578T breast
NCI/ADR-RES ovarian = system: NCI/ADR-RES ovarian

Row | Structure (SMILES) | growth (SR leukemia) | growth (RPMI-8226 leukemia) | growth (OVCAR-8 ovarian) | growth (OVCAR-5 ovarian) | growth (OVCAR-4 ovarian) | growth (SK-OV-3 ovarian) | growth (IGROV1 ovarian) | growth (OVCAR-3 ovarian) | growth (HS 578T breast) | growth (NCI/ADR-RES ovarian)
1 | COc1ccc2cc(C(=O)N3CCC([C@@H](C)C(=O)NCc4ccc5c(c4)OCO5)CC3)[nH]c2c1 | 62.6% [50 µM] (inactive) | 47.1% [50 µM] (inactive) | 16.3% [50 µM] (inactive) | 73.1% [50 µM] (inactive) | 53.3% [50 µM] (inactive) | 1.39% [50 µM] (active) | 41.6% [50 µM] (inactive) | 8.71% [50 µM] (active) | 22.9% [50 µM] (inactive) | 38.3% [50 µM] (inactive)
2 | C=C1C(=O)O[C@H]2[C@H]1CC/C(COC(=O)NCc1ccc(Cn3c(=O)sn(-c4ccc(I)cc4)c3=O)cc1)=C\CC[C@@]1(C)O[C@@H]21 | 63% (inactive) | 7.56% (active) | 82.1% (inactive) | 96.5% (inactive) | 58.9% (inactive) | 100% (inactive) | 67.5% (inactive) | 23.7% (inactive) | 85.7% (inactive) | 106% (inactive)
3 | NC(=O)c1ccccc1OCC(=O)Nc1ccc(Cl)c(Cl)c1 | 71.4% (inactive) | 66.5% (inactive) | 91.9% (inactive) | 119% (inactive) | 96.5% (inactive) | 96.9% (inactive) | 84.2% (inactive) | 95.4% (inactive) | 98.7% (inactive) | 107% (inactive)
4 | CN(C)CCCn1c2c(c3ccncc3c1=O)C(=O)c1ccccc1-2 | -26% (active) | -22.7% (active) | 0.796% (active) | 0.243% (active) | -8.01% (active) | 34.8% (inactive) | 0.297% (active) | -12.3% (active) | 19.8% (inactive) | -23.5% (active)
5 | C=C1C(=O)O[C@H]2[C@H]1CC/C(CNC(=O)Cc1c[nH]c3ccccc13)=C\CC[C@@]1(C)O[C@@H]21 | -13.6% (active) | -0.862% (active) | 9.54% (active) | 46.2% (inactive) | 38.2% (inactive) | 106% (inactive) | 27.7% (inactive) | -5.5% (active) | 78.1% (inactive) | 89.9% (inactive)
6 | O=C1/C(=C/c2ccccn2)SC(=S)N1N1CCOCC1 | 108% (inactive) | 105% (inactive) | 98.9% (inactive) | 97.9% (inactive) | 107% (inactive) | 101% (inactive) | 94.1% (inactive) | 99.5% (inactive) | 96.7% (inactive) | 104% (inactive)
7 | O=S(=O)(Nc1ccc2ccccc2c1)c1ccc(-c2cnc(C3CC3)o2)cc1 | 16.5% (inactive) | 12% (inactive) | 24.6% (inactive) | 48% (inactive) | 70.4% (inactive) | 32.7% (inactive) | 39.1% (inactive) | 1.73% (active) | 13.4% (inactive) | 9.69% (active)
8 | CC(C)n1c2ccc(Br)cc2c2c3c(c4c5ccccc5ccc4c21)C(=O)NC3=O | 61.6% (inactive) | 91.6% (inactive) | 100% (inactive) | 87.7% (inactive) | 94.2% (inactive) | 105% (inactive) | 84.8% (inactive) | 94.2% (inactive) | 108% (inactive) | 93.2% (inactive)
9 | CN1c2ccccc2S(=O)(=O)n2c(SCC(=O)Nc3nc4ccc(F)cc4s3)nnc21 | 59.8% (inactive) | 70.1% (inactive) | 97.4% (inactive) | 113% (inactive) | 112% (inactive) | 112% (inactive) | -22.6% (active) | 124% (inactive) | 80.4% (inactive) | 89.7% (inactive)
10 | COc1ccc(/C=C2\c3cc(OC)c(OC)c(OC)c3CC[C@@H]2O)cc1F | 3.9% (active) | 28.1% (inactive) | 25.4% (inactive) | 76.2% (inactive) | 57% (inactive) | 22.4% (inactive) | 43% (inactive) | 4.82% (active) | 37.3% (inactive) | 8.8% (active)
11 | O=C(Nc1cc(Cl)cc(Cl)c1)Oc1c(Cl)c(Cl)c(Cl)c(Cl)c1Cl | 64.5% (inactive) | 37% (inactive) | 78.1% (inactive) | 87.3% (inactive) | 82.4% (inactive) | 77.2% (inactive) | 79.2% (inactive) | 54.9% (inactive) | 63.5% (inactive) | 77.5% (inactive)
12 | O=C(N/N=C/c1ccc(Cl)cc1)c1ccc(NC(=O)c2ccccn2)cc1 | 43.3% (inactive) | 62.1% (inactive) | 46.1% (inactive) | 67.6% (inactive) | -77.6% (active) | 53.9% (inactive) | 30.9% (inactive) | 0.827% (active) | 53.9% (inactive) | 53.2% (inactive)
13 | Oc1nc(NCc2ccccc2)sc1/C=C1\C=Nc2ncccc21 | 2.17% (active) | 87.1% (inactive) | 47.9% (inactive) | 82.2% (inactive) | 96.4% (inactive) | 53.9% (inactive) | 67.2% (inactive) | 53.5% (inactive) | 53.2% (inactive) | 73.7% (inactive)
14 | C=C(C)[C@@H]1CC[C@]2(C)[C@H](C=CC3=C4C[C@@](C)(CO)CC[C@]4(C)CC[C@]32C)[C@@]1(C)CCCN | -31.4% (active) | -33.3% (active) | -38.7% (active) | 19.1% (inactive) | -55.4% (active) | 8.02% (active) | 6.46% (active) | -58.8% (active) | -51.2% (active) | -40.7% (active)
15 | CC1(C)CC(=O)C2=C(C1)C(c1ccc(Cl)cc1)n1ncc(C#N)c1N2 (stereo not given) | 109% (inactive) | 96% (inactive) | 97% (inactive) | 103% (inactive) | 96.3% (inactive) | 82.8% (inactive) | 85.7% (inactive) | 113% (inactive) | 98.1% (inactive) | 106% (inactive)
16 | CCN(CC)CCCC(Cc1ccccc1)Nc1c2ccc(Cl)cc2nc2ccc(OC)cc12 (stereo not given) | -27.4% (active) | -6.17% (active) | 36.4% (inactive) | 71.1% (inactive) | 30.8% (inactive) | 101% (inactive) | 32.7% (inactive) | 77.4% (inactive) | 52.2% (inactive) | 45% (inactive)
17 | CCCCNC(=O)c1ccc2c(c1)nc(-c1ccccc1)n2C1CCCCC1 | 69.2% (inactive) | 88.3% (inactive) | 102% (inactive) | 102% (inactive) | 102% (inactive) | 48.4% (inactive) | 109% (inactive) | 115% (inactive) | 110% (inactive) | 98% (inactive)
18 | COCCn1cc(-c2nc(-c3c[nH]c4ncccc34)cs2)c2ccccc21 | 18.4% (inactive) | 43.3% (inactive) | 81% (inactive) | 43.7% (inactive) | 15.2% (inactive) | 54.8% (inactive) | 36% (inactive) | 13.6% (inactive) | 47.4% (inactive) | 69.1% (inactive)
19 | N#Cc1c(-c2ccccc2)cc(-c2ccccc2)n(CCCCC(=O)NO)c1=O | 7.41% (active) | 0.83% (active) | 15.6% (inactive) | 13.6% (inactive) | 34% (inactive) | 42.1% (inactive) | 20% (inactive) | 20.5% (inactive) | 27.4% (inactive) | -16.2% (active)
20 | O=C(CN1C(=O)S/C(=C\C(Cl)=C\c2ccccc2)C1=O)NC1CCS(=O)(=O)C1 (stereo not given) | 14.2% (inactive) | 21.7% (inactive) | 47.1% (inactive) | 110% (inactive) | 78.7% (inactive) | 106% (inactive) | 41.3% (inactive) | 19.4% (inactive) | 87.4% (inactive) | 84% (inactive)
21 | CCCC(O)Cn1ncc(C(=O)OCC)c1NC(=O)NCc1cccc(C(F)(F)F)c1 (stereo not given) | 76.1% (inactive) | 47.9% (inactive) | 102% (inactive) | 107% (inactive) | 104% (inactive) | 84.8% (inactive) | 83.8% (inactive) | 100% (inactive) | 107% (inactive) | 86.4% (inactive)
22 | COc1ccc(-c2cc(-c3cccnc3)nc3sc4c(N)c(C(C)=O)c(-c5ccccc5)nc4c23)cc1OC | 75.4% (inactive) | 53.7% (inactive) | 84.9% (inactive) | 89.5% (inactive) | 90.7% (inactive) | 110% (inactive) | 98.5% (inactive) | 82.4% (inactive) | 45.6% (inactive) | 79% (inactive)
23 | O=C(/C=C/c1ccccc1)N(C1CCCCC1)C1CCCCC1 | 83.8% (inactive) | 51.8% (inactive) | 95% (inactive) | 106% (inactive) | 84% (inactive) | 117% (inactive) | 116% (inactive) | 89.6% (inactive) | 90.8% (inactive) | 74.5% (inactive)
24 | O=c1cc(-c2ccccc2)nc(SCc2nc3cc(Cl)c(Cl)cc3[nH]2)[nH]1 | 6.56% (active) | 114% (inactive) | 104% (inactive) | 95.2% (inactive) | 101% (inactive) | 92.4% (inactive) | 101% (inactive) | 106% (inactive) | 105% (inactive) | 97% (inactive)
25 | CNC(=O)c1cc(Oc2ccc3c(c2)sc2nc(-c4ccc(NC(=O)[C@@H](NC(=O)OC)C(C)C)cc4)cn23)ccn1 | 66.1% (inactive) | 30.3% (inactive) | 34.9% (inactive) | 117% (inactive) | 66.4% (inactive) | 98% (inactive) | 82.2% (inactive) | 63.3% (inactive) | 81.6% (inactive) | 65.1% (inactive)
26 | COc1ccc2c(c1)CC[C@@H]1[C@@H]2CC[C@]2(C)C3C(=CC(COC(C)=O)C4C(=O)N(c5ccc(Cl)cc5)C(=O)C43)C[C@@H]12 (stereo not given in full) | 35.4% (inactive) | 61.8% (inactive) | 107% (inactive) | 78.4% (inactive) | 101% (inactive) | 125% (inactive) | 119% (inactive) | 110% (inactive) | 110% (inactive) | 102% (inactive)
